Bioassay records from PubChem.
HTT cytoprotect: Huntington cell model cytoprotection by ATP luminescence; PC12 HTT-Q103 induced, cytoprotection, ATP luminescence, 40 h; Potency, µM (series often up to 56.4 µM), inactives show cytoprotection (ATP increase), hits mostly activators; 230,000 compounds, 0.14% hits; AID 1471; active = well fitted curve in the direction sought with a large enough effect; inconclusive = small, poorly fitted or top-dose-only effect, or another doubt; inactive = no such curve, though single readings can be large; an effect the other way counts as inactive or inconclusive; also: % of control where 0% means no effect; nearly all actives have a fitted effect of over 45% in size
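ATP quantification (ATPlite) reports survival of PC12 cells in which tebufenozide, 100 nM final, switches on Htt exon 1 with 103 glutamines linked to GFP; compounds are titrated.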
HTT aggregate: mutant huntingtin aggregation inhibition | PC12 HttQ103-GFP aggregates, Acumen cytometry, 40 h | Potency, µM (top dose mostly 46.1 µM), without a hit: at the top dose activity change, negative = inhibition, usual class: inhibitors | 220,000 compounds, 1.1% hits; active = well fitted curve in the direction sought with a large enough effect; inconclusive = small, poorly fitted or top-dose-only effect, or another doubt; inactive = no such curve, though single readings can be large; an effect the other way counts as inactive or inconclusive; also: % is scaled to controls: 0 for no effect and ±100 for the full control effect; nearly all actives have a fitted effect of over 60% in size
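Huntingtin Q103 exon 1–GFP aggregates in induced PC12 cells (100 nM tebufenozide) were quantified by cytometry from lysates, with compounds dosed in titration.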
LMNA splice mod: LMNA splicing modulation; HeLa LMNA splicing GFP/RFP minigene ratio, 48 h; Potency, µM (top dose mostly 46.1 µM), for the others: at the top dose ratio change, negative = inhibition, most hits filed as inhibitors; 200,000 compounds, 0.01% hits; active = well fitted inhibition curve with a large enough effect in the signal ratio, with a control signal flat, not every such curve was filed as active; inconclusive = small, poorly fitted or top-dose-only effect, or effect the other way, or a change in a side signal; the % refers to the signal ratio; also: % is scaled to controls: 0 for no effect and ±100 for the full control effect
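S3 HeLa stable clones carrying a lamin A-EGFP splicing minigene plus DsRed2 were seeded at 600 cells/well in Opti-MEM with 2% FBS, pin-dosed and incubated 48 h at 37°C. Acumen cytometry (488 nm) gave the GFP/RFP total-intensity ratio.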
ALDH1A1 block: ALDH1A1 (human) enzyme inhibition | 220,000 compounds, 7.3% hits | P00352 | Potency, µM (series often up to 75.3 µM), without a hit: at the top dose activity, negative = inhibition, most hits filed as inhibitors | AID 1030 | Purified ALDH1A1, NADH fluorescence, propionaldehyde substrate;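 also: plate controls were no enzyme wells and a reference inhibitor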
Target sequence (P00352 whole entry, looked up): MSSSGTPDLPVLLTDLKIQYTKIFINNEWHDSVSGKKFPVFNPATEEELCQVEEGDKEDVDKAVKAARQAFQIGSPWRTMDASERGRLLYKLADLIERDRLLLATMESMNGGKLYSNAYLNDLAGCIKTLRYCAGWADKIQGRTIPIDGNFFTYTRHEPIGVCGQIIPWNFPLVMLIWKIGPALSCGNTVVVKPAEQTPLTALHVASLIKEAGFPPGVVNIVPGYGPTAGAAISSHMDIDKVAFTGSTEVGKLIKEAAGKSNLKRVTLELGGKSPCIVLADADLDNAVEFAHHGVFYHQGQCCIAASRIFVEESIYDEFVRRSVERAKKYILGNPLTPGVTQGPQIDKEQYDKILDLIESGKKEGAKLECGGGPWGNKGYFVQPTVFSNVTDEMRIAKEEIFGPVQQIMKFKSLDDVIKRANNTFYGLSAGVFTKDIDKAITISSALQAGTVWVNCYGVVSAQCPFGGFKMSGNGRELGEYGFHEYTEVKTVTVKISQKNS
HPGD inh: inhibitors of human 15-hydroxyprostaglandin dehydrogenase (HPGD); P15428; purified HPGD, NADH fluorescence kinetic, PGE2 substrate; Potency, µM, inactives show at the highest dose activity change, negative = inhibition, actives largely listed as inhibitors; 150,000 compounds, 4.3% hits; also: % is scaled to controls: 0 for no effect and ±100 for the full control effect
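20 nM HPGD preincubated 15 min at room temperature with compound in 50 mM Tris-HCl pH 8, 0.01% Tween 20. Started with 1 mM NAD+ and 30 uM prostaglandin E2; NADH fluorescence (360/450 nm) read 5 times over 30-s intervals, last minus first.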
KDM4E inh: blocks human JMJD2E demethylase activity; 230,000 compounds, 1.6% hits; Potency, µM (series often up to 57.1 µM), for inactives: top-dose activity change, negative = inhibition, most hits filed as inhibitors; AID 2147; B2RXH2; JMJD2E catalytic domain, FDH-coupled NADH fluorescence (FDH is formaldehyde dehydrogenase);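 also: 0% = wells with enzyme and -100% = buffer wells without enzyme; nearly all actives have a fitted effect of over 50% in size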
* = called active by the depositor; ? = inconclusive; / = not tested or not shown; [ ] = remark or other dose. The list is not random: actives were taken first. Their share in the collection is about 9.2%. Unless noted, calls follow the shape of the dose curve; as a rule, active = well fitted inhibition curve with a large enough effect (not every such curve was filed as active); inconclusive = small, poorly fitted or top-dose-only effect, or another doubt; inactive = no such curve, though single readings can be large or run the other way. Potency is read from the fitted curve at half-maximal effect.

SMILES	HTT cytoprotect	HTT aggregate	LMNA splice mod	ALDH1A1 block	HPGD inh	KDM4E inh
O=C(c1cnccn1)N1CCC2(CC1)CN(C(c1ccccc1)c1ccccc1)C2	13%	/	/	4%	-13%	/
COc1cccc(/C=N/NC(=S)Nc2cccc(C(=O)O)c2)c1	/	1%	/	32µM*	/	-26%
Cc1cc(N2CCCC2)c(C)cc1C=O	7%	10%	-1%	14µM*	-7%	1%
NC(=O)C[C@@H]1N[C@]2(C(=O)Nc3ccccc32)[C@@H]2C(=O)N(c3cc(C(F)(F)F)ccc3Cl)C(=O)[C@H]12	9%	7%	-4%	-1%	-5%	-6%
CC1(C)Cc2ccccc2C(NNC(=O)c2ccccc2)=N1	-26%	15%	/	-5%	/	2%
Cc1nn(-c2ccccc2)c2c1C1(C(=O)N(C)c3ccccc31)C(C#N)=C(N)O2 (stereo not drawn)	-12%	5%	3%	?	-1%	-11%
COc1cc(/C=C2\OC(=O)c3c(OC)cccc32)ccc1O	-68%	-4%	2%	?	?	-1%
COc1ccccc1N(C(=O)c1ccncc1)c1nc(-c2ccc([N+](=O)[O-])cc2)cs1	2%[10 µM]	-7%	?	11µM*	-16%	4%
COCCn1c(C(=O)N2CCCC2)cc2c1C[C@H]1CN(C(=O)c3ccccc3)[C@@](Cc3ccc(OC)cc3)(C(=O)OC)[C@@H]21	?	/	/	-4%	-15%	-17%
Cc1ccc(F)cc1CNC(=O)c1cc(COc2ccc3ncccc3c2)on1	-2%	13µM*	/	-3%	/	3%
Cc1ccc(NC(=S)Nc2ccc3nc(-c4ccccn4)c(-c4ccccn4)nc3c2)cc1C	-1%[0.074 µM]	24%	-2%	18µM*	-26%	?
O=C(/C=C\c1ccc2c(c1)OCO2)NC1CC(=O)N(c2cccc(F)c2)C1 (stereo not drawn)	/	/	5%[46 µM]	/	/	/
COC(=O)c1c[nH]n2c(=O)c(Cc3ccc(F)cc3Cl)c(C)nc12	-10%[0.074 µM]	18µM*	?	?	?	1%
CC[C@H](Cc1c(I)cc(I)c(N)c1I)C(=O)O	-23%[40.3 µM]	20%[20.6 µM]	?	-5%[20.9 µM]	-7%	-2%[25.5 µM]
Nc1ncnc2nc(Cl)[nH]c12	/	/	-7%	8%	-4%	6%
COC(=O)CSC(C(=O)Nc1ccc(C)c(C)c1)c1ccccc1 (stereo not drawn)	3%	1%	0%	10µM*	-23%	1%
Cc1cc(/C=N/NC(=O)c2cccc(N(C)C)c2)c(C)n1-c1cc(C(=O)O)cc(C(=O)O)c1	-34%	-9%	1%[9.22 µM]	-16%	/	25µM*
CC(NC(=O)/C(C#N)=C/c1cn[nH]c1-c1ccccc1)c1ccccc1 (stereo not drawn)	-43%	?	-5%	7.9µM*	14µM*	6%
Brc1ccccc1-c1nnc2sc(-c3ccc4c(c3)OCCO4)nn12	-72%	25µM*	?	?	?	?
Cn1cccc1/C=C1\CCC/C(=C\c2cccn2C)C1=O	-48%	-2%	?	7.9µM*	-1%	-16%
CCN(CC)S(=O)(=O)c1cc(NC(=O)CNc2c(C)n(C)n(-c3ccccc3)c2=O)ccc1C	7%	-6%	/	?	/	3%
COc1ccc(N2CCN(C(C)C(=O)N3CC(C)OC(C)C3)CC2)cc1 (stereo not drawn)	-30%	29%	/	?	/	22µM*
COc1cc(CC(=O)Nc2ccccc2N2CCOCC2)cc(OC)c1OC	-33%	2%	?	-9%	/	-26%
CN1C(=O)CC(Sc2ccccc2C(=O)O)C1=O (stereo not drawn)	-1%	9%	10%	-15%	-5%	-9%
CCCC(c1nnnn1Cc1ccco1)N1CCN(C2CCCC2)CC1 (stereo not drawn)	7%	10%	4%	-4%	-7%	3%
CCn1c(SCC(=O)N2c3ccccc3Sc3ccccc32)nc2c1c(=O)n(C)c(=O)n2C	1%[10 µM]	-12%	2%	11µM*	-12%	6%
CC1=C(C(=O)OC(C)C)C(c2cccc(F)c2)N2C(=O)C(C)SC2=N1 (stereo not drawn)	9%[10 µM]	23%	-11%	?	-3%	-10%
CC1(C)CCCC2(C)C3C(O)CC2(C)C(O)C31 (stereo not drawn)	/	/	-8%	10%	5%	9%
CC(C)CC(=O)Nc1ccc(C(=O)NNC(=S)NC(=O)C2CCCCC2)cc1	18%	10µM*	?	-1%	-12%	?
